KB-3-1 cytotox = kills parental KB-3-1 adenocarcinoma cells; 1.4% of 400,000 active; KB-3-1 viability, CellTiter-Glo ATP luminescence, 72 h; Potency, µM (doses to about 46.1 µM), hits mostly cytotoxic; further: on the % scale 0 is the no-effect control and ±100 the full control effect; nearly all actives have a fitted effect of over 60% in size
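Here the drug-naive KB-3-1 line serves as comparator for MDR sub-line selectivity; cells received compound titrations, 72 h at 37 °C, then CellTiter-Glo readout.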
SW480 rereplic = DNA re-replication induction in SW480 cells; SW480 DNA re-replication, Hoechst DNA content imaging, 48 h; Potency, µM (titrated, usually from 46.1 µM), for the others: at the top dose re-replication activation, actives largely listed as activators; 1.8% of 340,000 active; further: % of control where 0% means no effect; nearly all actives have a fitted effect of over 55% in size
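Image-based DNA-content assay: after two days of treatment, nuclei were labelled with the DNA dye Hoechst and imaged, and hits were compounds raising the count of nuclei showing high fluorescence intensity.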
MCF10A rerep = DNA re-replication induction in MCF 10a cells | MCF 10A DNA re-replication, Hoechst nuclear intensity, 48 h | Potency, µM (top dose mostly 46.1 µM), for the others: at the highest dose activity, positive = re-replication, hits mostly activators | 2.9% of 350,000 active; further: % of control where 0% means no effect; nearly all actives have a fitted effect of over 50% in size
PTAP TSG101 blk = blocks PTAP/TSG101 interaction to inhibit HIV-1 budding; 340,000 tested, under 10 active; Potency, µM (top dose mostly 115 µM), without a hit: top-dose activity change, negative = inhibition, most hits filed as inhibitors; AID 493005; Q99816; Fluorescence polarization, FITC-PTAP peptide / Tsg101 binding; active means well fitted inhibition curve with a large enough effect in the main read-out, with a control signal flat, not every such curve was filed as active; inconclusive means small, poorly fitted or top-dose-only effect, or effect the other way, or a change in a side signal; inactive means no such curve, though single readings can be large or run the other way; further: % of control where 0% means no effect
Target sequence (Q99816 whole entry, looked up): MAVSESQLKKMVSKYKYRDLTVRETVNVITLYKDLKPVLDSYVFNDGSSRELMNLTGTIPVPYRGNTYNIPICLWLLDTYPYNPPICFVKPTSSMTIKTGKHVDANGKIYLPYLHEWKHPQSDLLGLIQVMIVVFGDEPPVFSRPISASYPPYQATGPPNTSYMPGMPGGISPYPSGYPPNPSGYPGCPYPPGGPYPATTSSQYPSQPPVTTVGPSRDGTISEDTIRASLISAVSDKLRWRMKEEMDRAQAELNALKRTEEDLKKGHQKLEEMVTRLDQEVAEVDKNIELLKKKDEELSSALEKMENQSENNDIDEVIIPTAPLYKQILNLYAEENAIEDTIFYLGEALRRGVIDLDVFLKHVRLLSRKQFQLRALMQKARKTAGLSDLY
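Compounds were pin-transferred onto Tsg101 binding domain (10 uM final) in HEPES pH 7.5 buffer, then FITC-PTAP peptide was added at 50 nM final. After 20 min at RT, polarization reported peptide displacement across a qHTS concentration series.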
PINK1 expr mod = PINK1 expression modulation; PINK1 immunofluorescence, high-content cytometry, 24 h; Potency, µM (series often up to 76.6 µM), without a hit: at the highest dose activation (PINK1 increase), hits mostly activators; 0.2% of 410,000 active; AID 624263; active means well fitted activation curve with a large enough effect; inconclusive means small, poorly fitted or top-dose-only effect; cell line not stated here; further: % of control where 0% means no effect; nearly all actives have a fitted effect of over 65% in size
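PINK1 protein, normally rapidly degraded, was detected by immunofluorescence after 24 hour compound treatment of a stable cell line. Titration data (5 concentrations) came from laser-scanning cytometry, with CCCP-treated wells as controls.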
KB-V1 MDR tox = KB-V1 MDR subline cytotoxicity | Potency, µM (highest dose often 46.1 µM), actives largely listed as cytotoxic | AID 1347076 | KB-V1 MDR cells viability, CellTiter-Glo, 72 h | 3.4% of 400,000 active; further: on the % scale 0 is the no-effect control and ±100 the full control effect; nearly all actives have a fitted effect of over 60% in size
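Following 72 h at 37 degrees C with compound, KB-V1 cell viability was read by CellTiter-Glo luminescence, medium being phenol-red-free DMEM plus 10% FBS; concentration-response parameters came from normalized, curve-fitted qHTS data.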
An asterisk follows results filed as active; i = inactive; ? = inconclusive; / = no result given; ! = repeats disagree; [ ] = another dose, or the depositor's remark. Compounds with a hit are over-represented: about 6.8% of the library has one in this group of screens. Unless noted, the call rests on the fitted dose curve; in most records, active means well fitted curve in the direction sought with a large enough effect; inconclusive means small, poorly fitted or top-dose-only effect, or another doubt; inactive means no such curve, though single readings can be large; an effect the other way counts as inactive or inconclusive. Potency means the concentration at half of the fitted maximal effect.

SMILES	KB-3-1 cytotox	SW480 rereplic	MCF10A rerep	PTAP TSG101 blk	PINK1 expr mod	KB-V1 MDR tox
Nc1nonc1-c1nc2ccccc2n1CC(=O)Nc1ccccc1	?	12µM*	10%	-12%	12%	?
CC(C)c1nc(SCC(=O)N2CCCC2)c2ccccc2n1	i	-1%	6%	-4%	-5%	21µM*
Cc1oc(-c2ccccc2F)nc1Cn1c(SCc2ccccc2F)nc2ccncc21	i	/	/	/	1%	i
CC1(C)Cc2c(sc3nnn(Cc4ccc(Cl)cc4)c(=O)c23)CO1	?	20%	27%	5%	0%	6.5µM*
CC1CCN(C(=O)c2cc(-c3ccc(Br)cc3)on2)CC1	i	/	/	/	3%	i
CN(C)c1ccc(-c2nc3cnccn3c2Nc2cccc(C(F)(F)F)c2)cc1	i	/	/	/	6%	i
Cc1ncc(CO)c2c1Oc1nc(-c3ccccc3)nc(SCC(=O)N3CCOCC3)c1C2	i	-3%	0%	-8%	0%	i
N#Cc1c(C(F)(F)F)cc(-c2ccc(F)cc2)[nH]c1=O	i	452%	21µM*	-5%	2%	i
O=C(NC1CCCCC1)N1CCN(CCc2ccccc2)CC1	i	0%	?	/	3%[38.3 µM]	18µM*
CCOC(=O)c1c(C)[nH]c(C)c1S(=O)(=O)N1CCCC(C(=O)N2CCN(c3cc(C)ccc3C)CC2)C1 (stereo not drawn)	i	/	/	/	0%	i
COc1ccc(C(=O)CC(=O)Nc2ccc([N+](=O)[O-])cc2)cc1	i	-2%	?	1%	?	i
CCN(CC(=O)Nc1ccc(NC(C)=O)cc1)C(=O)C1CCCC1	i	-4%	4%	0%	-1%	i
CCOC(=O)c1sc(C)c2c1NC(C)(c1cccs1)NC2=O (stereo not drawn)	i	7%	-1%	/	-3%[38.3 µM]	5.2µM*
O=C(Nc1ccc(Cl)cc1)Nc1nnc(CSCc2ccccc2)s1	i	0%	2%	1%	?	21µM*
Cc1ccc(C(C(=O)NC2CCCC2)N(C(=O)c2csnn2)c2cccc(F)c2)o1 (stereo not drawn)	i	-3%	-7%	-1%	5%	i
Cc1c(C(=O)NCc2ccc3c(c2)OCO3)sc2nc(-c3ccc(F)cc3)cn12	i	-7%	2%	-4%	3%	i
COc1cc(NC(=O)C23CC4CC(C2)CC(n2cnc([N+](=O)[O-])n2)(C4)C3)cc(OC)c1	?	?	2%	-4%	-1%	21µM*
Cc1ccc(Cn2c(C(C)Nc3nc(-c4ccc(Cl)c([N+](=O)[O-])c4)cs3)nc3cc(C(F)(F)F)ccc32)cc1 (stereo not drawn)	i	0.92µM*	-31%	-3%	10%	i
COc1cc(O)c(C(CC(=O)N2CCOCC2)c2ccc(OC)c(OC)c2)c(OC)c1 (stereo not drawn)	i	/	/	/	/	i
CCCn1c(=O)sc2cc(NC(=O)c3ccc(OC)c(Br)c3)ccc21	23µM*	/	/	/	0%	i
Cc1cc(C(=O)N/N=C/c2cc(Br)ccc2OC(=O)c2ccccc2)n[nH]1	i	?	22%	-2%	7%	i
Cc1cccc(CN2C(=O)c3ccccc3Sc3ccc(C(=O)N4CCCC4)cc32)c1	?	/	/	/	0%	i
CCOC(=O)c1sc(=S)n(Cc2ccccc2)c1C	i	-2%	0%	-3%	1%	i
CCOC(=O)c1ccc(-n2ccnc2)c(NC(=O)c2ccc(Cl)cc2)c1	i	-70%	4%	-1%	4%	15µM*
COC(=O)C1=CN(c2ccc(N3CCOCC3)cc2)C(N)=C(C#N)C1c1ccccc1 (stereo not drawn)	?	/	/	/	/	i
SMILES	KB-3-1 cytotox	SW480 rereplic	MCF10A rerep	PTAP TSG101 blk	PINK1 expr mod	KB-V1 MDR tox
CC1CCN(S(=O)(=O)c2ccc3c(c2)oc(=O)n3CC(=O)O)CC1	/	/	/	/	0%	/
CC(NC(=S)NCCc1ccccc1)C(c1cccs1)N1CCN(Cc2ccccc2)CC1 (stereo not drawn)	?	21µM*	?	-1%	16µM*	i
N#CC1=C2SCN(c3ccccc3)CN2C(=O)CC1c1cccs1 (stereo not drawn)	i	5%	15%	-3%	0%	i
Cc1ccc(C(=O)Nc2cnn(-c3ccc(C(=O)N(C)Cc4n[nH]c5c4CCCC5)cc3)c2)c(C)c1	/	/	/	/	-1%	/
Cc1ccc(NC(=O)CSc2nc(C)c(C)c(C)n2)cc1S(=O)(=O)N1CCOCC1	i	3%	0%	0%	0%	?
CC(C)C1(C)NC(c2ccc3c(c2)OCO3)=CC(c2ccccc2O)N1 (stereo not drawn)	i	/	/	/	0%	i
Cc1cc(/C=N/NC(N)=S)c(O)c(/C=N/NC(N)=S)c1	i	10%	-25%	?	45µM*	i
Cc1ccc(C(=O)N/N=C/c2ccc(-c3ccc(Br)cc3[N+](=O)[O-])o2)o1	i	-3%	5.8µM*	-5%	0%	i
CCn1c2ccccc2c2cc(NC(=O)c3ccc([N+](=O)[O-])cc3)ccc21	?	14%	19%	-7%	11%	i
COc1cc(C(=O)OCC(=O)Nc2sccc2C(N)=O)cc(OC)c1OC	16µM*	14%	?	3%	9%	?
Nc1c(C(=O)NC2CCCC2)c2nc3ccccc3nc2n1/N=C/c1cccnc1	i	?	4.1µM*	-3%	15%	?
O=[N+]([O-])c1cc([N+](=O)[O-])c2oc(-c3ccccc3)c(Br)c2c1O	?	-7%	?	-7%	35µM*	?
COC(=O)Cc1c(C)nc2nc(NCc3ccc(Br)cc3)[nH]n2c1=O	i	/	/	/	2%	?
CCOC(=O)COc1cccc2c(=O)n(CC(=O)NCc3ccccc3)ccc12	0.92µM*	?	1.5µM*	-6%	6%	1.6µM*
O=C(OCCN1C(=O)c2cccc3c(N4CCOCC4)ccc(c23)C1=O)c1ccc(Cl)cc1	i	?	2%	?	1%	i
COCc1c(C#N)c(NCCc2ccccc2)nc(C)c1[N+](=O)[O-]	?	3%	22%	1%	0%	i
COc1ccccc1CNC(=O)C1CCN(S(=O)(=O)c2c(C)noc2/C=C/c2c(C)cc(C)cc2C)CC1	/	/	/	/	1%	/
Cc1nc(NC(=O)c2ccc(Cl)cc2)sc1Cc1ccc2c(c1)OCO2	9.2µM*	5.8µM*	2.9µM*	-3%	4%	4.6µM*
CC1CCc2c(sc3ncnc(NCCN4CCOCC4)c23)C1 (stereo not drawn)	i	8%	?	-7%	0%	i
COc1ccc(NC(=O)C(=O)N/N=C\c2ccc(CNC(=O)C(=O)Nc3ccc(C)c(C)c3)o2)c(OC)c1	13µM*	2.9µM*	?	2%	0%	?
